In the library only some 19% were active in any assay of this set; here they are far more common.
DT40 TDP1 CPT: qHTS for Inhibitors of human tyrosyl-DNA phosphodiesterase 1 (TDP1): qHTS in cells in presence of CPT; 420,000 tested, 12% active; AID 686979, 2013; Potency, µM (highest dose often 46.2 µM), for the others: at the top dose activity change, negative = growth inhibition, usual class: inhibitors; chicken DT40 Tdp1-/-;hTDP1 cells + 20 nM CPT, ATP luminescence, 48 h; also: potency is read from the fitted curve at half-maximal effect; nearly all actives have a fitted effect of over 55% in size
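Chicken DT40 Tdp1-/- cells complemented with human TDP1, 400 cells/well, exposed to compounds plus 20 nM camptothecin for at least 48 h at 37 C; viability read as ATP content by CellTiter-Glo luminescence.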
HT1080-NT tox: qHTS for induction of synthetic lethality in tumor cells producing 2HG: qHTS for the HT-1080-NT fibrosarcoma cell line. HT-1080-NT fibrosarcoma viability, CellTiter-Glo ATP luminescence, 48 h. 360,000 tested, 1.6% active. Potency, µM (series often up to 46.1 µM), for the others: top-dose activity, negative = less viability, actives largely listed as cytotoxic. AID 686970, 2013;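 also: NT is the 2HG producing partner of a matched IDH1 knockdown line; potency is read from the fitted curve at half-maximal effect; 0% = DMSO-treated cells and -100% = media-only wells without cells; nearly all actives have a fitted effect of over 55% in size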
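HT-1080-NT fibrosarcoma cells (2HG-overproducing), 750 cells/well in RPMI with 5% FBS, dosed after 2 h and incubated 48 h at 37C. CellTiter-Glo luminescence normalized to DMSO and no-cell wells; concentration-response curves fitted and classed.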
HT1080 IDH1KD tx: qHTS for induction of synthetic lethality in tumor cells producing 2HG: qHTS for the HT-1080-IDH1KD cell line; HT-1080 IDH1 knockdown viability, ATP luminescence, 48 h; AID 686971, 2013; Potency, µM (titrated, usually from 46.1 µM), inactives show at the highest dose activity, negative = toxicity, usual class: cytotoxic; 360,000 tested, 2% active;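 also: potency is read from the fitted curve at half-maximal effect; 0% = DMSO wells and -100% = cell-free medium wells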
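Viability of IDH1-knockdown HT-1080 fibrosarcoma cells was assessed by CellTiter-Glo after 48 h at 37 °C with titrated compound; concentration-effect curves were classified by fit quality and response size.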
IL1B secr inh: qHTS for Inhibitors of Inflammasome Signaling: IL-1-beta AlphaLISA Primary Screen; AID 743279, 2014; activity change, % at 57.5 µM; THP-1 LPS/ATP IL-1B secretion, AlphaLISA, 16 h; active compounds read low; 360,000 tested, 4.7% active; in the data active = activity change below about -50%; inconclusive = mostly about -30% to -49%
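THP-1 cells pretreated 1 hr with compounds (up to 57.5 uM final), then stimulated with LPS (250 ng/mL final) plus ATP (1.25 mM final); secreted IL-1B measured by AlphaLISA after 16 hr, decreased signal indicating inhibition.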
DT40 TDP1 no CPT: qHTS for Inhibitors of human tyrosyl-DNA phosphodiesterase 1 (TDP1): qHTS in cells in absence of CPT. AID 686978, 2013. 420,000 tested, 15% active. DT40 Tdp1-/- hTDP1 cells, no CPT, ATP luminescence, 48 h. Potency, µM (series often up to 46.2 µM), inactives show at the top dose activity change, negative = growth inhibition, usual class: inhibitors; also: potency is read from the fitted curve at half-maximal effect; nearly all actives have a fitted effect of over 55% in size
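Camptothecin absent (DMSO only). Human TDP1-complemented DT40 knockout cells, 400 cells/well, 37 °C for minimum 48 hr; ATP measured via CellTiter-Glo, 30 min dark incubation, luminescence.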
The depositor's hits bear a star; ? = inconclusive; nt = not tested or not shown. Unless noted, calls follow the shape of the dose curve; as a rule, active = well fitted curve in the direction sought with a large enough effect; inconclusive = small, poorly fitted or top-dose-only effect, or another doubt; inactive = no such curve, though single readings can be large; an effect the other way counts as inactive or inconclusive. Unless noted, % is scaled to controls: 0 for no effect and ±100 for the full control effect.

SMILES | DT40 TDP1 CPT | HT1080-NT tox | HT1080 IDH1KD tx | IL1B secr inh | DT40 TDP1 no CPT
CCc1nc2ccc(C(=O)Nc3ccc(OC)c(OC)c3)cn2c1N(CC)Cc1ccc(OC)c(OC)c1 | ? | 8% | 8% | -12 | ?
Cc1csc(N(C)C(=O)CSc2nnc(COc3cccc4ccccc34)o2)n1 | 5.8µM* | 6.3µM* | ? | 29 | 5.8µM*
Cc1ccc2nc(N3CCN(Cc4nnnn4Cc4ccccc4)CC3)c(C#N)cc2c1 | ? | -3% | -19% | -5 | ?
COc1cccc(-c2cc(C(F)(F)F)n3nc(C)c(-c4ccccc4)c3n2)c1 | -6% | nt | nt | nt | -22%
COc1ccc(/C=C/C(=O)c2c(O)cc(C)oc2=O)c(OC)c1 | ? | -27% | ? | -18 | ?
CC(C)OC(=O)CN1C(=O)S/C(=C/c2ccc(N3CCCCC3)o2)C1=O | 16µM* | ? | 11µM* | -104* | 20µM*
CC(C)(C)OC(=O)N1CCC(C(=O)Nc2cccc(C(=O)NCc3ccccc3)c2)CC1 | 23µM* | -16% | -19% | 12 | 21µM*
O=[N+]([O-])c1cc(C(F)(F)F)ccc1NCCc1ccccn1 | -10% | 0% | 2% | ? | ?
COc1ccc(OCC(=O)N2c3ccc(C)cc3C3CN(C)CCC32)cc1 (stereo not given) | 18% | -15% | 0% | 6 | 2%
Cc1ccc(C)n1-c1ccc(N2CCOCC2)c([N+](=O)[O-])c1 | ? | -25% | ? | -68* | 15µM*
COC(=O)c1ccc(-c2ncc[nH]2)cc1 | -10% | -6% | -8% | -12 | -9%
CCCc1nc2ccccc2c(C(=O)OCC(=O)Nc2c(C)n(C)n(-c3ccccc3)c2=O)c1CC | ? | -8% | -8% | 15 | 16µM*
COc1ccccc1N1CCN(C(=O)C2CCN(S(=O)(=O)c3ccc(C)cc3)CC2)CC1 | -15% | 3% | -7% | -24 | ?
COc1ccc(C(C)=O)cc1CSc1nc2ccccc2c(=O)n1-c1ccccc1 | ? | ? | -27% | 0 | ?
COC(=O)[C@H](Cc1ccccc1)NC(=O)Cn1ccc(NC(=O)OCc2ccccc2)nc1=O | ? | 0% | 1% | ? | ?
COCc1cc(=O)[nH]c(/N=C(\N)Nc2ccc(C)cc2C)n1 | 4% | -3% | 0% | 16 | -8%
Cc1ccc(NC(=O)c2ccc(NCCCN3CCC(C)CC3)c([N+](=O)[O-])c2)cc1F | 4.6µM* | ? | ? | ? | 8.2µM*
COc1ccc(S(=O)(=O)N2CCOCC2)cc1NC(=O)COC(=O)c1oc2ccccc2c1C | -10% | -16% | -1% | -17 | ?
COC1=CC(=O)C(C2CC(=O)c3c(O)cc(O)cc3O2)=CC1=O (stereo not given) | 3.7µM* | 4% | -3% | -97* | 2.6µM*
CCOC(=O)C1CCCN(C(=O)c2cc3ncc(Br)cn3n2)C1 (stereo not given) | -1% | 12% | 13% | 16 | -20%
CCOC(=O)c1ccc2ncc(C(=O)OCC)c(NCc3ccco3)c2c1 | 15µM* | ? | ? | -4 | 23µM*
CCOC(=O)C1CCN(c2nc3c(S(=O)(=O)c4ccccc4)nnn3c3ccc(Cl)cc23)CC1 | 23µM* | nt | nt | nt | 15µM*
O=C1CSC(=S)N1Nc1ccccc1 | -14% | ? | 5.8µM* | -13 | -14%

From PubChem BioAssay
